KDM4E inh: inhibitors of human JMJD2E histone demethylase | B2RXH2 | JMJD2E catalytic domain, FDH-coupled NADH fluorescence (FDH is formaldehyde dehydrogenase) | Potency, µM (top dose mostly 57.1 µM), for inactives: at the top dose activity change, negative = inhibition, actives largely listed as inhibitors | actives 1.6% (n = 230,000) | AID 2147; active means well fitted inhibition curve with a large enough effect, not every such curve was filed as active; inconclusive means small, poorly fitted or top-dose-only effect, or another doubt; inactive means no such curve, though single readings can be large or run the other way;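 further: potency means the concentration at half of the fitted maximal effect; 0% = wells with enzyme and -100% = buffer wells without enzyme; nearly all actives have a fitted effect of over 50% in size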
HTT ATP protect: protects HTT-Q103 PC12 cells, measured by ATP | PC12 HTT-Q103 induced, cytoprotection, ATP luminescence, 40 h | AID 1471 | actives 0.14% (n = 230,000) | Potency, µM (series often up to 56.4 µM), without a hit: cytoprotection (ATP increase), most hits filed as activators; further: potency means the concentration at half of the fitted maximal effect; % of control where 0% means no effect; nearly all actives have a fitted effect of over 45% in size
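Huntington model: PC12 line, ecdysone-inducible HTTQ103 exon1–GFP, tebufenozide 100 nM. Test articles in a dose series. Endpoint luminescence from cellular ATP.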
VDR inhibitor: vitamin D3 receptor (human) inhibition; Potency, µM, inactives show max response, negative = inhibition, actives largely listed as inhibitors; VDR-SRC2-3 peptide fluorescence polarization, 2 h; actives 0.93% (n = 400,000); P11473; AID 504847; further: potency means the concentration at half of the fitted maximal effect; on the % scale 0 is the no-effect control and ±100 the full control effect
Target sequence (P11473 whole entry, looked up): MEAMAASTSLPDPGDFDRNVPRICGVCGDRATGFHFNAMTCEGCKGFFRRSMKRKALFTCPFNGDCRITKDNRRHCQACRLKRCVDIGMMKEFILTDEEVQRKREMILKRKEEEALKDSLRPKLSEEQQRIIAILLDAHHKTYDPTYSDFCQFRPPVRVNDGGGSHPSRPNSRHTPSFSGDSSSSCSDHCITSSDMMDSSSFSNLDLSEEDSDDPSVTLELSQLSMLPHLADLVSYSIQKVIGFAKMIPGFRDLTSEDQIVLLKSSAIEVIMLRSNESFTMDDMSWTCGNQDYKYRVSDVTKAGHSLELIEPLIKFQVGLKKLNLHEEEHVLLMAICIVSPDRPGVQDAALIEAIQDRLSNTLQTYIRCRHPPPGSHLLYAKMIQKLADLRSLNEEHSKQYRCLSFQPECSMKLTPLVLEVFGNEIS
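Inhibition of the VDR/SRC2-3 peptide interaction is quantified by fluorescence polarization. Compounds (23 nl, pintool) incubate with the reagents for 2 hours at ambient room temperature.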
GoLoco inh red: RGS12 GoLoco-Gai1 interaction inhibition. P63096. Gai1:RGS12 GoLoco peptide FP, rhodamine, 10 min. Potency, µM (titrated, usually from 61.6 µM), without a hit: top-dose activity, negative = inhibition, most hits filed as inhibitors. actives 0.44% (n = 230,000). AID 880; active means well fitted inhibition curve with a large enough effect, not every such curve was filed as active; inactive means no such curve, though single readings can be large or run the other way; further: potency means the concentration at half of the fitted maximal effect; on the % scale 0 is the no-effect control and ±100 the full control effect; nearly all actives have a fitted effect of over 30% in size
FBPA coupling cs: counter-screen for Giardia aldolase inhibitors: coupling enzyme system | coupling enzyme system counterscreen, AmpLite Red fluorescence | activity change, negative = inhibition, % at 58.2 µM, hits read low | AID 2472 | actives 0.67% (n = 290,000); in the data active means activity change below about -30%; further: on the % scale 0 is the no-effect control and ±100 the full control effect
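Counterscreen lacking aldolase: glyceraldehyde-3-phosphate coupling-enzyme reagent preincubated 10 min at RT with compound (at 57.5 uM final), then substrate/coupling system with AmpLite Red added; fluorescence read at 525/598 nm after 20 min RT.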
HttQ103 aggreg: reduces HttQ103-GFP aggregates in PC12 cells; actives 1.1% (n = 220,000); Potency, µM (series often up to 46.1 µM), without a hit: top-dose activity change, negative = inhibition, most hits filed as inhibitors; PC12 HttQ103-GFP aggregates, Acumen cytometry, 40 h; further: potency means the concentration at half of the fitted maximal effect; on the % scale 0 is the no-effect control and ±100 the full control effect; nearly all actives have a fitted effect of over 60% in size
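PC12 cells stably carrying ecdysone-inducible HTT exon 1 Q103–GFP were induced with tebufenozide (100 nM final) and treated with library compounds in titration. GFP aggregates in lysates were counted by laser scanning cytometry.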
USP1-UAF1 confirm: validation of human USP1/UAF1 inhibitors; Ub-Rhodamine cleavage, fluorescence kinetic read; Potency, µM (highest dose often 114 µM), for inactives: at the top dose activity change, negative = inhibition, actives largely listed as inhibitors; actives 50% (n = 50); shares compounds with VDR inhibitor
VDR inh confirm: confirmation of human vitamin D receptor inhibitors; AID 602199; shares compounds with VDR inhibitor; VDR-coactivator inhibition assay, qHTS confirmation; actives 89% (n = 840); Potency, µM, usual class: inhibitors; further: potency means the concentration at half of the fitted maximal effect
VDR FP: confirmation of human VDR-coactivator binding inhibitors, fluorescein label | actives 48% (n = 840) | shares compounds with VDR inhibitor | VDR-coactivator binding, fluorescein fluorescence polarization | Potency, µM (series often up to 57.1 µM), inactives show at the top dose activity change, negative = inhibition, most hits filed as inhibitors; further: potency means the concentration at half of the fitted maximal effect
VDR bla reporter: inhibits human VDR in beta-lactamase reporter cells. actives 23% (n = 840). AID 602202. VDR beta-lactamase reporter cells, FRET ratio; cells co-treated with VDR agonist LG190178. Potency, µM (titrated, usually from 46.1 µM), without a hit: at the top dose activity change, negative = inhibition, usual class: inhibitors. shares compounds with VDR inhibitor; further: potency means the concentration at half of the fitted maximal effect; on the % scale 0 is the no-effect control and ±100 the full control effect
VDR cytotox: cell toxicity, VDR inhibitor hit counter-screen; shares compounds with VDR inhibitor; cytotoxicity counter-screen, cell viability, qHTS; Potency, µM (highest dose often 48.3 µM), for the others: at the top dose activity change, negative = cytotoxicity, hits mostly cytotoxic; actives 18% (n = 840); AID 602204;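 further: potency means the concentration at half of the fitted maximal effect; plate controls were DMSO for no effect and high-concentration cycloheximide for full effect; nearly all actives have a fitted effect of over 75% in size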
Numbers without * were called inactive; ? = inconclusive; . = not tested or not shown; [ ] = another dose, or the depositor's remark. Sampled rows, rich in hits. Any-hit rate of the full collection: about 2.3%. Unless noted, the call rests on the fitted dose curve; in most records, active means well fitted curve in the direction sought with a large enough effect; inconclusive means small, poorly fitted or top-dose-only effect, or another doubt; inactive means no such curve, though single readings can be large; an effect the other way counts as inactive or inconclusive.

SMILES	KDM4E inh	HTT ATP protect	VDR inhibitor	GoLoco inh red	FBPA coupling cs	HttQ103 aggreg	VDR inh confirm	VDR FP	VDR bla reporter	VDR cytotox	others
CCOC(=O)COc1ccc(/C=C2\C(=O)NC(=S)N(c3ccc(OC)cc3)C2=O)cc1OC	.	.	45µM*	.	5	.	24*	14µM*	22%	15%
COc1ccc([N+](=O)[O-])c(S(=O)(=O)c2ccc(Cl)cc2)n1	3%	-55%[10 µM]	32µM*	-11%	-1	?	3*	?	7.3µM*	?
OCCN1CCN(CCCN2c3ccccc3Sc3ccc(C(F)(F)F)cc32)CC1	-12%	-381%	-2%	9%	-4	-28%	.	.	.	.	USP1-UAF1 confirm=?
CCN1C(=O)/C(=C\C(=O)c2cccs2)c2cc(Br)ccc21	-7%	.	35µM*	7%	-1	2%	6.7*	?	?	?
O=C(O)CCC1NCC2CC1CN1CCCCC21 (stereo not drawn)	2%	.	0%	4%	1	.	.	.	.	.
N#CC1c2ccccc2-n2nncc2CN1Cc1cc(Cl)cc(Cl)c1 (stereo not drawn)	.	.	20µM*	.	.	.	3.4*	2.8µM*	10µM*	4.1µM*
COC(=O)[C@@]1(O)C[C@@H]2O[C@@]1(C)n1c3ccccc3c3c4c(c5c6ccccc6n2c5c31)C(=O)NC4	.	.	11%	.	-1	.	.	.	.	.
O=C(O)C[O][Sb][O]CC(=O)O	.	-11%[10 µM]	.	5%[14.2 µM]	.	.	.	.	.	.
CN(CC(=O)O)C(=O)[C@H](Cc1ccccc1)NC(=O)[C@@H](CCCN=C(N)N)NC(=O)[C@@H](N)Cc1ccc(O)cc1	.	.	1%	.	3	.	.	.	.	.
CS(=O)(=O)c1ncc(Cl)c(C(=O)Nc2ccc3ccccc3c2)n1	-2%	-209%	13µM*	-3%	-1	?	8.4*	?	16µM*	?
CN1/C(=C\C=C2C(=O)NC(=S)NC2=O)C(C)(C)c2ccccc21	-5%	-27%	57%	-151%	-4	-32%	.	.	.	.
COC(=O)C(O)C(O)(CCC(C)C)C(=O)OC1C(OC)=CC23CCCN2CCc2cc4c(cc2C13)OCO4 (stereo not drawn)	.	-257%	4%	5%	1	.	.	.	.	.
O=C(O)CCn1cc(C=C2C(=O)NC(=S)NC2=O)c(-c2cccc(Cl)c2)n1	?	-3%[10 µM]	25µM*	19%	7	2%[9.22 µM]	11*	?	14%	1%
COC(=O)[C@@H]1[C@@H](C(=O)OC)C2(c3ccccc3-c3ccccc32)N(c2ccc(Cl)cc2)N1C#N	?	-36%[10 µM]	?	1%	-5	-21%[9.22 µM]	.	.	.	.
CCN(CC)C(=O)N[C@H]1C=C2c3cccc4[nH]cc(c34)C[C@@H]2N(C)C1	?	12%[40.3 µM]	-9%	-22%[21.6 µM]	-10	.	.	.	.	.	USP1-UAF1 confirm=-9%[56.8 µM]
O=c1oc2ccccc2c(O)c1[C@H]1c2ccc(O)cc2Oc2c1c(=O)oc1ccccc21	-1%	18%[10 µM]	79µM*	-19%	0	-6%[9.22 µM]	30*	?	21µM*	-31%
CN1C2CCC1/C(=C/c1ccccn1)C(=O)/C2=C\c1ccccn1	0%	.	28µM*	-4%	4	?	2.7*	?	2.1µM*	21µM*

Assay outcomes as filed in PubChem BioAssay.
